Measurements reported in the supplement of paper PMC10849652.
Of roughly 8,800 targets only a part is listed; those with a hit were picked by preference. About 0.5% of all pairs of compound and target were hits. Unmarked numbers belong to inactive results.

Legend:
Assay in all cases: log2 fold change, soluble protein after heating vs DMSO (PISA); higher = thermal stabilisation; K562 lysate, 10 uM; active = over 0.2 and 3.5 SD of the protein, either way, in both replicates (recomputed)
[1] = compound: Cc1cn(-c2cc(NC(=O)c3ccc(C)c(Nc4nccc(-c5cccnc5)n4)c3)cc(C(F)(F)F)c2)cn1 [nilotinib]
Outline: (§1)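 K562 pellets were dounce-homogenised in PBS pH 7.4 with 1 mM MgCl2, and the crude extract at 1 mg/mL protein was treated with 10 μM compound for 30 min. Aliquots were heated for 3 min across 48°C-58°C, pooled, and brought to 0.5% NP-40 at 4°C; soluble protein was the supernatant after 21,000xg for 90 min. Soluble protein was quantified by TMTpro 16plex LC-MS/MS with channel sums equalised, and reported as log2 fold change in thermal stability against DMSO controls, with values from duplicates.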

[2] = compound: Cc1nc(Nc2n[nH]c3c2CN(C(=O)N[C@H](CN(C)C)c2ccccc2)C3(C)C)c2sccc2n1
Outline: as §1

[3] = compound: Cc1nc(Nc2ncc(C(=O)Nc3c(C)cccc3Cl)s2)cc(N2CCN(CCO)CC2)n1 [dasatinib]
Outline: as §1

[4] = compound: Cc1ncc(-c2ccnc(Nc3ccc(S(C)(=O)=O)cc3)n2)n1C(C)C
Outline: as §1

[5] = compound: Cn1cc(-c2ccc3c(c2)CCN3C(=O)Cc2cccc(C(F)(F)F)c2)c2c(N)ncnc21
Outline: as §1

[6] = compound: Cn1cc(CNCC2CCN(c3ncc(C(=O)NO)cn3)CC2)c2ccccc21 [quisinostat]
Outline: as §1

[7] = compound: Cn1cncc1[C@@](N)(c1ccc(Cl)cc1)c1ccc2c(c1)c(-c1cccc(Cl)c1)cc(=O)n2C [tipifarnib]
Outline: as §1

[8] = compound: NC(=O)Nc1cc(-c2cccc(F)c2)sc1C(=O)N[C@H]1CCCNC1
Outline: as §1

[9] = compound: NC(=O)c1cnc(N[C@@H]2CCCC[C@@H]2N)nc1Nc1cccc(-n2nccn2)c1
Outline: as §1

[10] = compound: NC1(c2ccc(-c3nc4ccn5c(=O)[nH]nc5c4cc3-c3ccccc3)cc2)CCC1
Outline: as §1

[11] = compound: NCC(=O)Nc1ccc(-n2nc(C(F)(F)F)cc2-c2ccc3c(ccc4ccccc43)c2)cc1
Outline: as §1

[12] = compound: O=C(CCCCCCC(=O)Nc1ccccc1)NO [vorinostat]
Outline: as §1

[13] = compound: O=C(O)c1ccc2c(c1)nc(Nc1cccc(Cl)c1)c1ccncc12 [silmitasertib]
Outline: as §1

[14] = compound: O=C1NC(=O)C(c2cnc3ccccn23)=C1c1cn2c3c(cc(F)cc13)CN(C(=O)N1CCCCC1)CC2
Outline: as §1

[15] = compound: c1cn2cc(-c3ccc4cn[nH]c4c3)nc(Nc3ccc(N4CCOCC4)cc3)c2n1 [entospletinib]
Outline: as §1

UniProt P53609, sequence (P53609 whole entry, looked up): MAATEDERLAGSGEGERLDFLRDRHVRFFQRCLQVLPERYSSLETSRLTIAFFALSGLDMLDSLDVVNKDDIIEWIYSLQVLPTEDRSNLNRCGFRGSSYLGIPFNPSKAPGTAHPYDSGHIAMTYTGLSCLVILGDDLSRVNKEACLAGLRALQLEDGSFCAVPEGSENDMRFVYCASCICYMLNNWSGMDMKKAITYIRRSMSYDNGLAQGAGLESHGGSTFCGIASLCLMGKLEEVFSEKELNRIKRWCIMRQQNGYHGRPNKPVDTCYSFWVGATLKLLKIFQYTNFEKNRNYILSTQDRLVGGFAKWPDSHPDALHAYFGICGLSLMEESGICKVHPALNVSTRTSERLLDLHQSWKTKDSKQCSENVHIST
UniProt Q13442, sequence (Q13442 whole entry, looked up): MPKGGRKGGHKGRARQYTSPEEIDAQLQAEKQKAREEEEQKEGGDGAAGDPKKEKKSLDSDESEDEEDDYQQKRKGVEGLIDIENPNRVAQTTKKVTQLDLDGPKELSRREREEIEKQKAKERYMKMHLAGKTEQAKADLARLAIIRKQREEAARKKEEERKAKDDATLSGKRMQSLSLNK
UniProt P53350, sequence (P53350 whole entry, looked up): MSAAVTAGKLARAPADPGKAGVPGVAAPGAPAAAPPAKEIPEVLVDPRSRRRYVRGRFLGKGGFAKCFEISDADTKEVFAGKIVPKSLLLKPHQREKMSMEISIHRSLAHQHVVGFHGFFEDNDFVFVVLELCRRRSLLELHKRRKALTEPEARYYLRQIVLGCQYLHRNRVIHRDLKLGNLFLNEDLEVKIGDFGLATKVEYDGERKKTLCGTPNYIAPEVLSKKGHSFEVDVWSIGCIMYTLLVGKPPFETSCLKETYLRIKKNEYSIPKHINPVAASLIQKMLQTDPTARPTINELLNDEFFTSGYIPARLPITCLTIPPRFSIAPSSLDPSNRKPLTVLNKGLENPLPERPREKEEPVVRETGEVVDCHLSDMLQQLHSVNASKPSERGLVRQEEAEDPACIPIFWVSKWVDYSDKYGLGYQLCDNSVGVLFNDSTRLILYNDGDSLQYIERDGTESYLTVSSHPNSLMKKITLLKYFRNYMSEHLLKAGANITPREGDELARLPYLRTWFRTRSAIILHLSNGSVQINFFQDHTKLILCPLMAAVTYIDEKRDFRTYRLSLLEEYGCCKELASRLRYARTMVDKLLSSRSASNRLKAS
UniProt P42356, sequence (P42356 whole entry, looked up): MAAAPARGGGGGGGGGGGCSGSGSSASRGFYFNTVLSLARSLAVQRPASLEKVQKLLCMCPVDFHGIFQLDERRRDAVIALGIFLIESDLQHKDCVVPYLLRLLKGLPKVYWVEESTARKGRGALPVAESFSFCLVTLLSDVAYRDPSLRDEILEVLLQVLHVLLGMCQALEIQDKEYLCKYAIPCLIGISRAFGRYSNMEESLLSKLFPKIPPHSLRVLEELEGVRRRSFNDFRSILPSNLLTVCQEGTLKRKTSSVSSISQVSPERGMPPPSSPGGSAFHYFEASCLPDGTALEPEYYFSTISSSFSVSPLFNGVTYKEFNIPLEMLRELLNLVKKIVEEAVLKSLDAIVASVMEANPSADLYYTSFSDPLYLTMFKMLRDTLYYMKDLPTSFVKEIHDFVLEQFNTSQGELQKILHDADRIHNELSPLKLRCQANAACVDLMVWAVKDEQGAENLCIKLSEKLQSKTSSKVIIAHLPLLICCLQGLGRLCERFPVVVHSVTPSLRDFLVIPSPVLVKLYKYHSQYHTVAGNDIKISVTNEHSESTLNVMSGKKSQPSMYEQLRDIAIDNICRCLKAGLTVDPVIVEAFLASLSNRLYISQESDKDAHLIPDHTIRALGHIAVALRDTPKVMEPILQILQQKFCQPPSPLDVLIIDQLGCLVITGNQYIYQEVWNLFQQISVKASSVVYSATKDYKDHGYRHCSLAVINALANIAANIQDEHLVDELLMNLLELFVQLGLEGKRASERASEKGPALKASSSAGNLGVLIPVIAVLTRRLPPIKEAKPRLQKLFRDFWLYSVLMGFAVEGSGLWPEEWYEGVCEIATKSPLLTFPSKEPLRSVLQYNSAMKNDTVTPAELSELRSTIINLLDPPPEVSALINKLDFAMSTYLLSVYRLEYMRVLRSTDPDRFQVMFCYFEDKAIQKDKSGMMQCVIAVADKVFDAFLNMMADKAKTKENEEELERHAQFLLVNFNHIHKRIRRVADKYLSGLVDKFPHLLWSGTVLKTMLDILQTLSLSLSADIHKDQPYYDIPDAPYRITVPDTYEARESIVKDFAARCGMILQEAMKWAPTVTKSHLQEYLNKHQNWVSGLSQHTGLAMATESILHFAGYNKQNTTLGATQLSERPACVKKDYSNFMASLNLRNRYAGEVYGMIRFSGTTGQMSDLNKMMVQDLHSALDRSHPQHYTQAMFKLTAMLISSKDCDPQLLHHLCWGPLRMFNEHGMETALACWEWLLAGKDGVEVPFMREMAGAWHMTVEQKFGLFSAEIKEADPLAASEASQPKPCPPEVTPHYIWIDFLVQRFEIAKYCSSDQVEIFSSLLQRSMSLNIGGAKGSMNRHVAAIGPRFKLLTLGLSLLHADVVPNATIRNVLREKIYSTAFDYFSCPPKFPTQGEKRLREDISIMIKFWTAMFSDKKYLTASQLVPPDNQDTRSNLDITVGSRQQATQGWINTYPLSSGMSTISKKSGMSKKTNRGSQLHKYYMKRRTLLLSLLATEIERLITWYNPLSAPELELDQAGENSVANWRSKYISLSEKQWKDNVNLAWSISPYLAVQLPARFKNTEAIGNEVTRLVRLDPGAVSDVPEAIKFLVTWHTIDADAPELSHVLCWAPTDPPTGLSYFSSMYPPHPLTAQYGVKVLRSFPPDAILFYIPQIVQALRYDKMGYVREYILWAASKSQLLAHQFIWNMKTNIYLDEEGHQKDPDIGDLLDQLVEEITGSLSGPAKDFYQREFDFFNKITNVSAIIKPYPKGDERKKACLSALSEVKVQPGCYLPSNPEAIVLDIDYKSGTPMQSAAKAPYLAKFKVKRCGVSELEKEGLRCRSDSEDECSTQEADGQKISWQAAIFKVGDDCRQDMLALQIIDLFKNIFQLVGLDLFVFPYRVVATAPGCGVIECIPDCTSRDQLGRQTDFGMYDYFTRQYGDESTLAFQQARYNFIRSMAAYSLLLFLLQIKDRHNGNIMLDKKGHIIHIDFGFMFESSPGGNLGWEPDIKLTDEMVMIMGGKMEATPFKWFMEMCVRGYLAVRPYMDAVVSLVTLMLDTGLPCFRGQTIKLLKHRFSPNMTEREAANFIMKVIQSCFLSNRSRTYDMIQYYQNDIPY
UniProt Q53EL6, sequence (Q53EL6 whole entry, looked up): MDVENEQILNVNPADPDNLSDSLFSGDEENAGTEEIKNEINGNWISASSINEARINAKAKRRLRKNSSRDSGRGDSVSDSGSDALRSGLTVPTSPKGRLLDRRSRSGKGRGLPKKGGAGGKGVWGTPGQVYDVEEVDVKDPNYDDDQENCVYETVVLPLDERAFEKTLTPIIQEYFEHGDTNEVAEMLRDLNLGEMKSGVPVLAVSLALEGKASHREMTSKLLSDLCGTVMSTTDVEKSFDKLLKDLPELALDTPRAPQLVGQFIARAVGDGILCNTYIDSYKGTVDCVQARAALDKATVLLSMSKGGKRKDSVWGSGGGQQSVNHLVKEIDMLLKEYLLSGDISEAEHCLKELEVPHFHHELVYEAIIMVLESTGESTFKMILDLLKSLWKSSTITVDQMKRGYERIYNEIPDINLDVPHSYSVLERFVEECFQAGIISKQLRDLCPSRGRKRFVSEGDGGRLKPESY
UniProt Q8TBX8, sequence (Q8TBX8 whole entry, looked up): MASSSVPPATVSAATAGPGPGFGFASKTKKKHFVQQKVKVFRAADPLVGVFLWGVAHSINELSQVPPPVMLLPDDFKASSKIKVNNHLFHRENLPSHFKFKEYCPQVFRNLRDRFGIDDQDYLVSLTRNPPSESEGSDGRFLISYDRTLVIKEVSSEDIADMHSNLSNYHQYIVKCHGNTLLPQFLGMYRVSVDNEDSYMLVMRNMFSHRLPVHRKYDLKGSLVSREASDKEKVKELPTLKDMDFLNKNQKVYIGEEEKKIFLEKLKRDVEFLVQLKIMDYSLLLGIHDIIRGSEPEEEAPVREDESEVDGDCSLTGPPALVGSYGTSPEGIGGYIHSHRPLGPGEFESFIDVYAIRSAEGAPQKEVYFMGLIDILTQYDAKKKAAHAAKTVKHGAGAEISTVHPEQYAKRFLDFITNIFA
UniProt P14314, sequence (P14314 whole entry, looked up): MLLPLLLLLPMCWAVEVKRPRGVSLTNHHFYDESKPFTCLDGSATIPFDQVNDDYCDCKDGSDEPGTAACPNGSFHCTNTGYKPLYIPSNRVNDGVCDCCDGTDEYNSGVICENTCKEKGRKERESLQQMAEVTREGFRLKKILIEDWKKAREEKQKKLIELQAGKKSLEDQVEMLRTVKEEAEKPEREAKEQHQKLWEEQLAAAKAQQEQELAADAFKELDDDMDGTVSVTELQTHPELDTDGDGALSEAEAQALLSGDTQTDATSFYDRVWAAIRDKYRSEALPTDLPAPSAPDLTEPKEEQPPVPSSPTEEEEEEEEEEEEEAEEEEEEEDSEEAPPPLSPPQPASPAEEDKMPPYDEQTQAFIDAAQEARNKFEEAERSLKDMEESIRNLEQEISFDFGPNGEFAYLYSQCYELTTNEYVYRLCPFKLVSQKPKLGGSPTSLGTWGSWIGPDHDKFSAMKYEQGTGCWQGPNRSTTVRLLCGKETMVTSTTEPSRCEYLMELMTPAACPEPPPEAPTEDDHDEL
UniProt Q9UHV9, sequence (Q9UHV9 whole entry, looked up): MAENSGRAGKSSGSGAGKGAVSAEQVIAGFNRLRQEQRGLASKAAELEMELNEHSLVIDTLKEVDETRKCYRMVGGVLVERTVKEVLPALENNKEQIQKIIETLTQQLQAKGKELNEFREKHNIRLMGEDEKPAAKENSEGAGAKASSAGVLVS

Row | Target | log2 fold change [1] | log2 fold change [2] | log2 fold change [3] | log2 fold change [4] | log2 fold change [5] | log2 fold change [6] | log2 fold change [7] | log2 fold change [8] | log2 fold change [9] | log2 fold change [10] | log2 fold change [11] | log2 fold change [12] | log2 fold change [13] | log2 fold change [14] | log2 fold change [15]
1 | PRKACA (UniProt P17612) | -0.055 | 0.638 (active) | 0.07 | 0.068 | 0.049 | 0.097 | -0.083 | 0.637 (active) | 0.273 | -0.038 | -0.114 | 0.007 | -0.02 | 0.033 | 0.03
2 | PDCD4 (UniProt Q53EL6) | 0.028 | 0.019 | -0.026 | 0.035 | 0.005 | -0.044 | -0.008 | -0.01 | 0.009 | -0.013 | 0.004 | -0.378 (active) | 0.014 | 0.003 | 0.038
3 | PDAP1 (UniProt Q13442) | 0 | 0.002 | 0.066 | -0.01 | -0.009 | 0.013 | 0.044 | 0.017 | -0.016 | -0.032 | 0.014 | 0.118 | 0.005 | -0.004 | -0.027
4 | PRKAR2B (UniProt P31323) | 0.023 | -0.078 | -0.104 | 0.013 | 0.031 | 0.073 | 0.019 | -0.1 | -0.028 | 0.013 | 0.014 | -0.093 | 0.009 | 0.025 | -0.055
5 | PFKP (UniProt Q01813) | 0.026 | -0.014 | 0.012 | 0.003 | 0.009 | 0.024 | 0.016 | 0 | -0.008 | -0.004 | 0.004 | 0.009 | 0.008 | 0.03 | 0.049
6 | PIP4K2C (UniProt Q8TBX8) | 0.169 | -0.015 | 0.047 | 0.298 | 0.029 | -0.095 | -0.012 | 0.035 | 0.033 | -0.085 | 0.021 | -0.07 | 0.425 (active) | 0.063 | 0.004
7 | PRKCSH isoform 2 (UniProt P14314) | -0.004 | 0.099 | 0.088 | 0.116 | 0.003 | -0.157 | -0.081 | -0.079 | 0.038 | -0.192 | -0.046 | 0.126 | -0.057 | -0.019 | 0.037
8 | PCBP2 (UniProt H3BRU6) | 0.066 | 0.04 | 0.079 | 0.027 | -0.082 | -0.119 | -0.095 | 0.042 | -0.023 | 0.084 | 0.139 | -0.662 (active) | -0.102 | -0.053 | 0.061
9 | PRKAR2A (UniProt P13861) | -0.036 | -0.051 | -0.065 | -0.016 | 0.017 | 0.02 | 0.025 | -0.198 | -0.037 | -0.011 | 0.005 | -0.037 | -0.008 | -0.06 | -0.035
10 | PRKACB isoform 2 (UniProt P22694) | -0.076 | 0.818 (active) | 0.025 | 0.091 | -0.028 | -0.033 | -0.063 | 0.538 (active) | 0.177 | -0.025 | -0.014 | -0.018 | 0.054 | 0.002 | 0.042
11 | POLB (UniProt P06746) | 0.035 | -0.013 | 0 | -0.026 | 0.008 | -0.028 | 0.002 | 0.022 | 0.012 | -0.053 | 0.027 | -0.302 (active) | -0.106 | -0.023 | 0.022
12 | PLK1 (UniProt P53350) | 0.014 | -0.073 | -0.004 | 0.008 | -0.015 | -0.021 | 0.032 | -0.193 | -0.043 | 0.01 | 0.027 | -0.638 (active) | 0.005 | 0.022 | 0.072
13 | PGGT1B (UniProt P53609) | 0.01 | -0.005 | 0.005 | -0.03 | 0.048 | 0.066 | 0.208 | 0.018 | -0.037 | 0.047 | -0.038 | 0.08 | 0.109 | -0.029 | -0.054
14 | PRPF6 (UniProt O94906) | -0.001 | 0.021 | -0.036 | -0.005 | 0.026 | -0.067 | 0.008 | 0.044 | 0.022 | -0.019 | 0.002 | -0.262 (active) | 0.047 | 0.004 | 0.026
15 | PFDN2 (UniProt Q9UHV9) | -0.011 | 0.013 | 0.008 | -0.045 | -0.019 | 0.037 | 0 | -0.018 | -0.028 | 0.053 | -0.049 | 0.098 | 0.015 | -0.068 | 0.007
16 | PICALM (UniProt H0YEH1) | -0.023 | -0.012 | -0.039 | -0.007 | -0.005 | -0.095 | 0.019 | 0.166 | -0.021 | -0.042 | -0.048 | 0.037 | -0.045 | -0.075 | -0.237
17 | PDS5A (UniProt Q29RF7) | -0.013 | -0.002 | -0.081 | -0.003 | 0.008 | -0.113 | 0.001 | 0.047 | 0.011 | -0.023 | -0.001 | -0.525 (active) | 0.073 | -0.01 | 0.047
18 | PI4KA (UniProt P42356) | -0.025 | 0.055 | -0.098 | 0.015 | 0.043 | -0.076 | -0.031 | 0.041 | 0.003 | 0.019 | -0.011 | -0.426 (active) | 0.077 | 0.004 | 0.031
19 | PLA2G4B isoform 6 (UniProt P0C869) | -0.177 | 0.259 | -0.1 | -0.326 | -0.047 | -0.671 (active) | 0.022 | 0.158 | 0.006 | -0.073 | -0.008 | 0.002 | -0.017 | 0.264 | 0.06
